This is an account of results in PubChem BioAssay (NCI).

Compounds without any hit were thinned out: in the full panel of roughly 83,000, 20% have a hit.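 In brief: 96-well plates, 48 h treatment, single concentration, percent growth endpoint.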 Active and inactive are the calls of the source. The calls were made as follows: active = growth percent below 10; inactive = the rest.

For the test, the system named is DU-145 prostate. Put plainly: NCI-60 one-dose screen, 48 h (100 = growth as untreated, 0 = no growth, -100 = all killed). The note with it: 10 µM unless noted.
In the case of `O=C(Nc1ccc2c(ccn2Cc2ccccn2)c1)c1ccnnc1`, the growth is 89.1% (inactive). In the case of `N#C/C(=C\c1ccc(-c2ccc(Cl)cc2Cl)o1)c1ccc(F)cc1` it was 102% (inactive). In the case of `COc1ccc(/C(N)=N/C(N)=N/c2nc3ccccc3s2)cc1`, the growth is 81% (inactive). Turning to `Nc1nc(-c2cccc([N+](=O)[O-])c2)c(N=Nc2ccccc2)s1`, the growth was 69.5% (inactive). In the case of `CNC(=O)c1cc(Oc2ccc3nc(NC(=O)c4cc(N5CCOCC5)cc(C(F)(F)F)c4)sc3c2)ccn1` it was 86.1% (inactive); in that of `C=C(C)[C@@H]1CC[C@]2(COP(=O)(OCC)OCC)CC[C@]3(C)[C@H](CC[C@@H]4[C@@]5(C)CCCNC(C)(C)[C@@H]5CC[C@]43C)[C@@H]12`, 31.8% (inactive).

For the compound `CCCn1cnc2c(c1=N)C(c1ccc(F)cc1)c1sc3c(CC)cccc3c1O2` (stereo not drawn), the growth was 4.9% (active). The figure for `CC1(C)[C@@H](O)CC[C@]2(C)[C@H]3CC[C@@H]4[C@H]5[C@H](C(=O)/C=C\c6ccc([N+](=O)[O-])cc6)CC[C@]5(O)CC[C@@]4(C)[C@]3(C)CC[C@@H]12` is 58% (inactive); for `c1cc(-c2nc3ccc4[nH]ncc4c3c3c2CCCC3)[nH]n1` it is 63% (inactive). In the case of `O=C(CSc1nc2ccccc2c(=O)n1-c1ccccc1)Nc1ccc(-c2nc3ccc([N+](=O)[O-])cc3[nH]2)cc1` it was 84.2% (inactive); in that of `C[C@@H](Nc1ncnc2ccc(-c3cnc(Cl)c(NS(C)(=O)=O)c3)cc12)c1ccccc1`, 34.1% (inactive). Turning to `CC(=O)Nc1cccc(Nc2nc(N[C@H](C)c3ccccc3)c3ccccc3n2)c1`, the growth is 65% (inactive). In the case of `COc1cc(-c2nn(C(C)(C)C)cc2-c2ccnc(NCCCNS(=O)(=O)c3cccc(F)c3)n2)ccc1Cl`, the growth was 69.3% (inactive). In the case of `Cc1ccc2c(c1)C(=O)/C(=C/c1cccc(F)c1)S2` it was 111% (inactive); in that of `CCCC(=O)NC(c1cccnc1)c1cc(C(C)(C)C)c2cccnc2c1O` (stereo not drawn), 31.8% (inactive); in that of `CCN(CC)CCn1c2ccc(O)cc2c2sc3cc(OC)ccc3c(=O)c21`, 17.2% (inactive). Regarding `Cn1cc(-c2nc(N)nnc2-c2c[nH]c3ccccc23)c2cc(Br)ccc21`, the growth is 18.6% (inactive). With `C=C(C)[C@@H]1CC[C@]2(COCCCNCCC#N)CC[C@]3(C)[C@H](CC[C@@H]4[C@@]5(C)CC[C@H](OCCCNCCC#N)C(C)(C)[C@@H]5CC[C@]43C)[C@@H]12`, the growth is 65% (inactive). The figure for `CCNC(=O)N1CCc2cc(OC)c(OCCc3ccc(OC)c(N)c3)cc2C1c1ccc(C)cc1C` (stereo not drawn) is 16.4% (inactive). The figure for `CC1(C)CC[C@]2(C(=O)N3CCOCC3)CC[C@]3(C)C(=CC[C@@H]4[C@@]5(C)C/C(=C/c6ccccn6)C(=O)C(C)(C)[C@@H]5CC[C@]43C)[C@@H]2C1` is 62.3% (inactive); for `O=C(Nc1nc2ccc([N+](=O)[O-])cc2s1)Nc1ccccc1Br` it is 46.5% (inactive); for `CC1=N[C@@H]2CN(C(=O)OC(C)(C)C)C[C@@H]2n2c1cc1ccccc1c2=O` it is 111% (inactive).

`Cc1[nH]c(C(=O)Nc2ccccc2OCc2cccc(C(=O)N3CCC[C@@H](N)C3)c2)c(Cl)c1Cl`: the growth was -89.3% (active). The figure for `Cc1cc(-c2ccc(Cl)cc2)n(Cc2nnc(SCC(=O)Nc3ccc(S(N)(=O)=O)cc3)n2-c2ccc([N+](=O)[O-])cc2)n1` is 101% (inactive). For `Cc1c(F)cc(C(N)=O)cc1NCC(=O)Nc1ccc([N+](=O)[O-])cc1`, the growth was 86.7% (inactive).

As for `COc1cc(-c2ccc3ncnc(NCc4ccccc4)c3c2)cnc1OC`, the growth is 24.3% (inactive). The figure for `CCNC(=O)N1CCc2cc(OC)c(OCCc3ccc(OC)c(N)c3)cc2C1c1cc(C)c(C)cc1C` (stereo not drawn) is 38.7% (inactive). In the case of `O=C1[C@H]2Cc3c([nH]c4ccccc34)[C@@H](c3ccc(Br)cc3)N2C(=O)CN1C1CCN(CC2CCCCC2)CC1` it was -49.7% (active).

Consider `COC(=O)c1ccc(NC2=C/C(=N/S(=O)(=O)c3ccc(C(=O)O)cc3)c3ccccc3C2=O)cc1`, for which the growth was 7.85% (active). The figure for `COc1ccc(CCOc2cc3c(cc2OC)CCN(C(=O)NCc2cocn2)C3c2ccc(C)cc2C)cc1` (stereo not drawn) is 14.1% (inactive); for `Cc1ccc(C(=O)NN2C(=O)/C(=C/C=C/c3ccco3)SC2=S)cc1` it is 103% (inactive). The figure for `COc1ccc(/C=C/C(=O)c2cccc(NC(=O)CSc3nc4ccccc4c(=O)n3-c3ccccc3)c2)cc1OC` is 105% (inactive); for `C[C@H]1c2[nH]c3ccccc3c2C[C@H]2C(=O)N(CCCCCCC(=O)NO)CC(=O)N21` it is 95.2% (inactive); for `C=CCOc1cccc(/C=C2\SC(=S)N(C3CC(=O)N(c4ccc(Br)cc4)C3=O)C2=O)c1` (stereo not drawn) it is 109% (inactive).

Turning to `CC(C)(C)c1ccc(-c2nnc(-c3nc4ccccc4nc3Cl)o2)cc1`, the growth was 86.2% (inactive). Regarding `Nc1nc(-c2cccc([N+](=O)[O-])c2)c(N=Nc2ccc(Br)cc2)s1`, the growth was -41.2% (active).

As for `CCNC(=O)N1CCc2cc(OC)c(OCCc3ccc(OC)cc3)cc2C1c1ccc(OC)cc1C` (stereo not drawn), the growth was 16.2% (inactive). In the case of `COc1ccc(-c2nc(C(Cl)Cl)nc3cc(-c4ccccc4)nn23)cc1` it was -26.7% (active).
